# Laboratory results: PubChem BioAssay (EPA / NIEHS)
# Inconclusive results are not listed. Calls of active or inactive are those of the source. Rule for the calls: active = hit-call score of the fitted dose curve at least 0.9, where 1 is the maximum; inconclusive = response in the unintended direction; inactive = score below 0.9.
# Tests used:
# [1] = molecular target: Retinoic acid receptor RXR-alpha (Homo sapiens) (UniProt P19793); assay: ATG_RXRa_TRANS: Attagene TRANS-FACTORIAL HepG2 Assay for human Retinoid X Receptor alpha (RXRa) (AID 2283012)
# Procedure, shortened: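 TRANS format reporting activity of exogenous RXRa-Gal4 chimera in transiently transfected HepG2, 24 h exposure. Reporter transcripts quantified by RT-PCR with capillary electrophoresis, with gain of signal scored relative to DMSO.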
# [2] = molecular target: human RAR-related Orphan Receptor gamma (RORg), RORC (gene 6097) (UniProt P51449); assay: ATG_RORg_TRANS: Attagene TRANS-FACTORIAL HepG2 Assay for human RAR-related Orphan Receptor gamma (RORg) (AID 2283011)
# Procedure, shortened: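 Chimeric RORg-Gal4 transactivation in transfected HepG2; 24 h exposure; RT-PCR/capillary electrophoresis readout of reporter mRNA, DMSO baseline.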
# [3] = molecular target: human Vitamin D Receptor (VDR), VDR (gene 7421) (UniProt P11473); assay: ATG_VDR_TRANS: Attagene TRANS-FACTORIAL HepG2 Assay for human Vitamin D Receptor (VDR) (AID 2283022)
# Procedure, shortened: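 Multiplexed TRANS reporter in HepG2; 24 h treatment; reporter mRNA by RT-PCR plus capillary electrophoresis; upregulation scored relative to DMSO.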
# [4] = molecular target: human Retinoid X Receptor beta (RXRb), RXRB (gene 6257) (UniProt P28702); assay: ATG_RXRb_TRANS: Attagene TRANS-FACTORIAL HepG2 Assay for human Retinoid X Receptor beta (RXRb) (AID 2283013)
# Procedure, shortened: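 Readout is reporter transcript induction after 24 h dosing. It is measured by RT-PCR of total RNA followed by fluorescent capillary electrophoresis. HepG2 liver cells carry transfected multiple reporter units driven by an exogenous RXRb-Gal4 fusion; activity is relative to DMSO.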
# [5] = molecular target: human Thyroid Receptor alpha (THRa1), THRA (gene 7067) (UniProt P10827); assay: ATG_THRa1_TRANS: Attagene TRANS-FACTORIAL HepG2 Assay for human Thyroid Receptor alpha (THRa1) (AID 2283014)
# Procedure, shortened: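 Measured here is mRNA from a GAL4-UAS reporter in transfected HepG2 cells carrying a Gal4-fused receptor, 24 h post-dose. DMSO served as negative control and baseline.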
# Chain of Retinoic acid receptor RXR-alpha (Homo sapiens) (P19793 whole entry, looked up, the tested form may be a part): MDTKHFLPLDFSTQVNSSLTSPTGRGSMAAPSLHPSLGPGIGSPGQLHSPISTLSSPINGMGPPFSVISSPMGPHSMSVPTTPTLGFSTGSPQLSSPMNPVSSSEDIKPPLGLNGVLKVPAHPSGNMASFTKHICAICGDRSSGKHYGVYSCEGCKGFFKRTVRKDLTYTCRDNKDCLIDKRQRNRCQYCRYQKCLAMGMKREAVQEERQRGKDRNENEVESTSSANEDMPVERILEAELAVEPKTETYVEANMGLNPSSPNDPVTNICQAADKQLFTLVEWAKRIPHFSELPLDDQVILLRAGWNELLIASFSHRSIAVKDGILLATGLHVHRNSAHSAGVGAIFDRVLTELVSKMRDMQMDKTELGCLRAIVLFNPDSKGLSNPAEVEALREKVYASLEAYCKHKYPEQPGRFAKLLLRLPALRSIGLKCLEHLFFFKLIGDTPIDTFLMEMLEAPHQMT
# Chain of human RAR-related Orphan Receptor gamma (RORg), RORC (gene 6097) (P51449 whole entry, looked up, the tested form may be a part): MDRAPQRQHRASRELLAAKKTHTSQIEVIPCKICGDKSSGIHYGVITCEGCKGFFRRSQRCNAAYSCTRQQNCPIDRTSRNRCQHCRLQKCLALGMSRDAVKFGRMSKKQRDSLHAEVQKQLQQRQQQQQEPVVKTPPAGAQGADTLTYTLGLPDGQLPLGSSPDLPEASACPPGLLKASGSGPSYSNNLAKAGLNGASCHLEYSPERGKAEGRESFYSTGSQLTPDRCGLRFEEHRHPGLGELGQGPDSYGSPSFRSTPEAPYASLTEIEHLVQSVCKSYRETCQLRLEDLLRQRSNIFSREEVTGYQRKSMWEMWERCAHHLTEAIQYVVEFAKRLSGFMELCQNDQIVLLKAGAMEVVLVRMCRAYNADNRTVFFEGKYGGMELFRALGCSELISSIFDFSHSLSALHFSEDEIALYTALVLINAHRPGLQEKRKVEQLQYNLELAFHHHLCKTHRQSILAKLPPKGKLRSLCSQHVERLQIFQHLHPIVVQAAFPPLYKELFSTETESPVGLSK
# Chain of human Thyroid Receptor alpha (THRa1), THRA (gene 7067) (P10827 whole entry, looked up, the tested form may be a part): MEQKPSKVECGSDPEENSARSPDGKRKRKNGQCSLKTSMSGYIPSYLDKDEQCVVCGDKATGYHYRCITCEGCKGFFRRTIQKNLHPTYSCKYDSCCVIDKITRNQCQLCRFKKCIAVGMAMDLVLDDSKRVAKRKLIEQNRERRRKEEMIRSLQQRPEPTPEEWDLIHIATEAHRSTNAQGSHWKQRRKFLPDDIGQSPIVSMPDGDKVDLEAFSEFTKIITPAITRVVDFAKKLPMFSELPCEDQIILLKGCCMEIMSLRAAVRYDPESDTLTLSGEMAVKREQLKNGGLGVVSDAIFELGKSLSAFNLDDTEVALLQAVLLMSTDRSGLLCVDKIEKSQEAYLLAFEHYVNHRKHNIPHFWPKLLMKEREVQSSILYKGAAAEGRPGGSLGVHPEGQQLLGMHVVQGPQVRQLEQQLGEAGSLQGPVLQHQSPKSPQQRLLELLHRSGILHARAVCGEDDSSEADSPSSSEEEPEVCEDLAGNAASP
# Chain of human Retinoid X Receptor beta (RXRb), RXRB (gene 6257) (P28702 whole entry, looked up, the tested form may be a part): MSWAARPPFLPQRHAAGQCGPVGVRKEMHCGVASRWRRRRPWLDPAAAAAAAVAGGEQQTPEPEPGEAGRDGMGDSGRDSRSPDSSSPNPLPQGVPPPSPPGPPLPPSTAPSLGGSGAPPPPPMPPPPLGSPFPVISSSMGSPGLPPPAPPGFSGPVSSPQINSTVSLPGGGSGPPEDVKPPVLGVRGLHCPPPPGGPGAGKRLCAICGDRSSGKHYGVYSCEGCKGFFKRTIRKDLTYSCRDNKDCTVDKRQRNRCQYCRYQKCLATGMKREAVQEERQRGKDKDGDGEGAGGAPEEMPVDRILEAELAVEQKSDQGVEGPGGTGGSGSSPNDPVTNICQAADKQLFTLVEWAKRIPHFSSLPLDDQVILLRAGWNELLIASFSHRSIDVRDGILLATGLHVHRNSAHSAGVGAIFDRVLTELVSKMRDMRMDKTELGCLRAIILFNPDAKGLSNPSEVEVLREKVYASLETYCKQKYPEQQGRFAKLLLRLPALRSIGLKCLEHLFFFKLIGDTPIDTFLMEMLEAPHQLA
# Chain of human Vitamin D Receptor (VDR), VDR (gene 7421) (P11473 whole entry, looked up): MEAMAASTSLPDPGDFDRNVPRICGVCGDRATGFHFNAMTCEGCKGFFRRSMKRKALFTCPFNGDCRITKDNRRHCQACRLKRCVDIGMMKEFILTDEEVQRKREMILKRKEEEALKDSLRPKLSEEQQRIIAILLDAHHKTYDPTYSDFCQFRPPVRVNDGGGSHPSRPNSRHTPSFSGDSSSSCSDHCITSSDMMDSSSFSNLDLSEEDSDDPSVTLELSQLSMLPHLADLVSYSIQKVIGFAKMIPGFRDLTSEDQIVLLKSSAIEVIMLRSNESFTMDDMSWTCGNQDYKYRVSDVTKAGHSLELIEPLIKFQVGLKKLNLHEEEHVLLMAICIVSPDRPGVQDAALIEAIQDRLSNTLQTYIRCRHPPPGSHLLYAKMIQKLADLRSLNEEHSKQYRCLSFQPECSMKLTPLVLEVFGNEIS
compound,measurement,setting,value
C=C[C@](C)(O)CC[C@@H]1[C@@]2(C)CCCC(C)(C)[C@@H]2CC[C@@]1(C)O,outcome,[1],inactive
CCC(CC)C(=O)O,outcome,[1],inactive
c1ccc(CNCc2ccccc2)cc1,outcome,[2],inactive
same,outcome,[3],inactive
CC(C)(C)c1ccc(-c2ccc(C(C)(C)C)cc2)cc1,outcome,[1],inactive
same,outcome,[4],inactive
same,outcome,[5],inactive
Cc1cccc(OCCOc2cccc(C)c2)c1,outcome,[1],inactive
COC(=O)c1sccc1S(N)(=O)=O,outcome,[2],inactive
same,outcome,[5],inactive
same,outcome,[3],inactive
OC1CCCCCCCCCCC1,outcome,[1],inactive
same,AC50,[4],44.6 µM (active)
CCOC(=O)CC(C(C)=O)C(C)=O,outcome,[1],inactive
CCCCCCCCCCCCCCCC(=O)OCC,outcome,[1],inactive
same,outcome,[4],inactive
NC(=O)c1ccccc1O,outcome,[1],inactive
O=C1CCCCCCCCCCCCCCCO1,outcome,[1],inactive
same,AC50,[4],70.4 µM (active)
same,outcome,[5],inactive
CC(C)c1ccc(C=O)cc1,outcome,[2],inactive
same,outcome,[5],inactive
same,outcome,[3],inactive
O=C1CCCC(=O)O1,outcome,[2],inactive
same,outcome,[5],inactive
same,outcome,[3],inactive
NC(CO)(CO)CO,outcome,[2],inactive
same,outcome,[3],inactive
CC=CC(=O)N(CC)c1ccccc1C,outcome,[2],inactive
same,outcome,[5],inactive
same,outcome,[3],inactive
COC=O,outcome,[1],inactive
same,outcome,[4],inactive
CCN(CCO)c1cccc(C)c1,outcome,[1],inactive
same,outcome,[4],inactive
COc1ccc(-c2coc3cc(O)ccc3c2=O)cc1,outcome,[1],inactive
same,outcome,[4],inactive
O=Cc1ccc(CO)o1,outcome,[2],inactive
same,outcome,[3],inactive
CC(C)(C)C1CCCCC1=O (stereo not given),outcome,[1],inactive
same,AC50,[4],91.4 µM (active)
same,outcome,[5],inactive
C=C(C)c1cccc(C(C)(C)N=C=O)c1,outcome,[2],inactive
same,outcome,[5],inactive
same,outcome,[3],inactive
C=C(C)C(=O)OCCO,outcome,[2],inactive
same,outcome,[3],inactive
CC1=NC(C)OC1C (stereo not given),outcome,[1],inactive
CC(=O)OCc1ccco1,outcome,[2],inactive
same,outcome,[3],inactive
